Results published in ChEMBL document CHEMBL2218924, “A broad activity screen in support of a chemogenomic map for kinase signalling research and drug discovery” (Biochem J, 2013).

Tests used:
[1] = biological target: T1, Serine/threonine-protein kinase BRSK1 (Homo sapiens) (UniProt Q8TDC3); settings: at 1 µM
T1 sequence (whole entry): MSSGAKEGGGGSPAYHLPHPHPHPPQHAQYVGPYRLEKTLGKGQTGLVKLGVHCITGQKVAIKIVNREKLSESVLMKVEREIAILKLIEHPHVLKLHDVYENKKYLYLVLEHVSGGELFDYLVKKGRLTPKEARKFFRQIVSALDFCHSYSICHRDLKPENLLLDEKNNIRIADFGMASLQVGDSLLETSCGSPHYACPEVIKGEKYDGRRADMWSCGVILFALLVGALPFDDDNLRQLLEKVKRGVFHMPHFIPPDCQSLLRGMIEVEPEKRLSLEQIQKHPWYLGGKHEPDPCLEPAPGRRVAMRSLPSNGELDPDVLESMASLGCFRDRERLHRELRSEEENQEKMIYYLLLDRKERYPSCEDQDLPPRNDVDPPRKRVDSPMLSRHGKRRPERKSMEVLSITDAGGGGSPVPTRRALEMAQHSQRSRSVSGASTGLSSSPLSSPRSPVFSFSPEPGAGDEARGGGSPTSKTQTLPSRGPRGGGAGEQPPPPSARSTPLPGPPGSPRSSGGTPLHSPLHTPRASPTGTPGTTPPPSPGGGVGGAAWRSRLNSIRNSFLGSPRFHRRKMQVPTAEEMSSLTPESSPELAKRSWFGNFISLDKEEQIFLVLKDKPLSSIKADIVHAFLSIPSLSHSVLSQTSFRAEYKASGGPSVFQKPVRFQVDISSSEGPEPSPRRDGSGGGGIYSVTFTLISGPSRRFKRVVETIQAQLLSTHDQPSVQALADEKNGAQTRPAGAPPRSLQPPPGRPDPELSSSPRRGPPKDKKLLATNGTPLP

[2] = biological target: T1, Serine/threonine-protein kinase BRSK1 (Homo sapiens); settings: at 10 µM
[3] = biological target: T2, Serine/threonine-protein kinase BRSK2 (Homo sapiens) (UniProt Q8IWQ3); settings: at 1 µM
T2 sequence (whole entry): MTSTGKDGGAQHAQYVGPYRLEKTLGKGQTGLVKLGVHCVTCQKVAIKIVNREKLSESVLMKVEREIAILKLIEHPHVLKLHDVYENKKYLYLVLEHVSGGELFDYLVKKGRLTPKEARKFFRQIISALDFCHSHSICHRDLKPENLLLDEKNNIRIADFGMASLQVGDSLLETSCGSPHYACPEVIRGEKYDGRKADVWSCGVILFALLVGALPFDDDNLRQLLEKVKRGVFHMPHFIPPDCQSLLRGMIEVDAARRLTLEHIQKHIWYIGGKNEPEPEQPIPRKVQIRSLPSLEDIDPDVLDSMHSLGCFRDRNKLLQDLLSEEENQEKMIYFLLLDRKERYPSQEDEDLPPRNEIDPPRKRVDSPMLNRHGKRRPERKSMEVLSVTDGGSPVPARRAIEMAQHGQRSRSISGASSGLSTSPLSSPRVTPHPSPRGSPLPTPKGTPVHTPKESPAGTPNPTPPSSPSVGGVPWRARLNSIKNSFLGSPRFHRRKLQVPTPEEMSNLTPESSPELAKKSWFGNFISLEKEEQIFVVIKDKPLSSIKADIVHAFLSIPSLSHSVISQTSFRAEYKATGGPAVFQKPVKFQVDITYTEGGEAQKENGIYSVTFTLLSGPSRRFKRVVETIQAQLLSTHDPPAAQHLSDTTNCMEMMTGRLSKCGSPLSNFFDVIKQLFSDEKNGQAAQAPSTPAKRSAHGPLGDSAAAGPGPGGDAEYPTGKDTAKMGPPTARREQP

[4] = biological target: T2, Serine/threonine-protein kinase BRSK2 (Homo sapiens); settings: at 10 µM
[5] = biological target: T3, Cyclin-dependent kinase 1/cyclin B1 (Homo sapiens) (UniProt P06493+P14635); settings: at 1 µM
T3 sequence (P06493 whole entry, looked up): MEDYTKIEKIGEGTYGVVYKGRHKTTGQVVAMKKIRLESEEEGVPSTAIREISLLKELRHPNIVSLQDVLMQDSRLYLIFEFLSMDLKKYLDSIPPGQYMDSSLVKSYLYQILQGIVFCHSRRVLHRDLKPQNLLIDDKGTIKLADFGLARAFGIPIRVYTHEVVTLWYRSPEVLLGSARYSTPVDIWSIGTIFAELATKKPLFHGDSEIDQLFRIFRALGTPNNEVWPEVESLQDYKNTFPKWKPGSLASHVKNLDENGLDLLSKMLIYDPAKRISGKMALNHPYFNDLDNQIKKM
T3 sequence (P14635 whole entry, looked up): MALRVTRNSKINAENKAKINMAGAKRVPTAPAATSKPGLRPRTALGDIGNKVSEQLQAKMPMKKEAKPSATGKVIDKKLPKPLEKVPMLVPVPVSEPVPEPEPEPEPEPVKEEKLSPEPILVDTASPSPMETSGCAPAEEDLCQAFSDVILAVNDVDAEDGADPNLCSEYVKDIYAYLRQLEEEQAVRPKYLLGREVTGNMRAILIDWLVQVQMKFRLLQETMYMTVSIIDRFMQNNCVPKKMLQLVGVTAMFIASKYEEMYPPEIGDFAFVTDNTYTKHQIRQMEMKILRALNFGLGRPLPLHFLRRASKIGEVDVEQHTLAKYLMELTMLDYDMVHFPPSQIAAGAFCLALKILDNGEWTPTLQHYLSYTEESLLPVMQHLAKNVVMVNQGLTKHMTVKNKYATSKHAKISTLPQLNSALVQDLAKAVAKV

[6] = biological target: T3, Cyclin-dependent kinase 1/cyclin B1 (Homo sapiens); settings: at 10 µM
[7] = biological target: T4, Cyclin-dependent kinase 2/cyclin A (Homo sapiens) (UniProt P24941+P20248+P78396); settings: at 1 µM
[8] = biological target: T4, Cyclin-dependent kinase 2/cyclin A (Homo sapiens); settings: at 10 µM
[9] = biological target: T5, Cyclin-dependent kinase 2/cyclin E (Homo sapiens) (UniProt P24864+P24941+O96020); settings: at 1 µM
[10] = biological target: T5, Cyclin-dependent kinase 2/cyclin E (Homo sapiens); settings: at 10 µM
[11] = biological target: T6, CDK3/cyclin E (Homo sapiens) (UniProt P24864+O96020+Q00526); settings: at 1 µM
T6 sequence (O96020 whole entry, looked up): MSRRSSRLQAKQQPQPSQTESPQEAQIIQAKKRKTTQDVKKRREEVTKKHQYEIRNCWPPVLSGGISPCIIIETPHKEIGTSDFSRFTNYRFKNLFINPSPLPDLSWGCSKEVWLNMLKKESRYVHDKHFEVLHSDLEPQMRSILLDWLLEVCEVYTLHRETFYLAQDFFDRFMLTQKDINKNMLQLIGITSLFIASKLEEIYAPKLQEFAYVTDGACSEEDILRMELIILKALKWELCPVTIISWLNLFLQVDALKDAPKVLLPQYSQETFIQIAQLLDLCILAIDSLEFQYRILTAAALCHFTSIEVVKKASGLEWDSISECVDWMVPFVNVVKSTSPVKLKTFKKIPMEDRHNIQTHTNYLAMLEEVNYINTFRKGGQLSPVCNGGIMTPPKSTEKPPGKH
T6 sequence (P24864 whole entry, looked up): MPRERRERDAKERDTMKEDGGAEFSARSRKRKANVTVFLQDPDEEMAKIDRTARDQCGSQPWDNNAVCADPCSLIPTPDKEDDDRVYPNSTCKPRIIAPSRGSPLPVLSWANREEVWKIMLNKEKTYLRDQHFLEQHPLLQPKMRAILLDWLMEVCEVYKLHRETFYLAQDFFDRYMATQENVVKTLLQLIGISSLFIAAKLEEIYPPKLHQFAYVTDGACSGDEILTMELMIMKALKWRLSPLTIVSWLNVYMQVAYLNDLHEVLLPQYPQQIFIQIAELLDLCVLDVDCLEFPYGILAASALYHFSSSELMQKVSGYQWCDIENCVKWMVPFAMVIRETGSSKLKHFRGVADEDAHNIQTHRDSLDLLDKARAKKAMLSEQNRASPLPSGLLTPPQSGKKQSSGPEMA
T6 sequence (Q00526 whole entry, looked up): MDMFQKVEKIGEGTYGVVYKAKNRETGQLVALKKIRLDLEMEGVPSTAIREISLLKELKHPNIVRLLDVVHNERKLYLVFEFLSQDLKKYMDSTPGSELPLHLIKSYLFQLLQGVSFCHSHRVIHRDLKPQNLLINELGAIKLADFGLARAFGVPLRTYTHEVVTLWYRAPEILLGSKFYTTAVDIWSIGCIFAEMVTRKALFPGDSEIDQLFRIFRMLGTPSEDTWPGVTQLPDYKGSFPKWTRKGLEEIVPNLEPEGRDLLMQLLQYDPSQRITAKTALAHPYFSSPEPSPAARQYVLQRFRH

[12] = biological target: T6, CDK3/cyclin E (Homo sapiens); settings: at 10 µM
[13] = biological target: T7, Cyclin-dependent kinase 5/CDK5 activator 1 (Homo sapiens) (UniProt Q00535+Q15078); settings: at 1 µM
T7 sequence (Q00535 whole entry): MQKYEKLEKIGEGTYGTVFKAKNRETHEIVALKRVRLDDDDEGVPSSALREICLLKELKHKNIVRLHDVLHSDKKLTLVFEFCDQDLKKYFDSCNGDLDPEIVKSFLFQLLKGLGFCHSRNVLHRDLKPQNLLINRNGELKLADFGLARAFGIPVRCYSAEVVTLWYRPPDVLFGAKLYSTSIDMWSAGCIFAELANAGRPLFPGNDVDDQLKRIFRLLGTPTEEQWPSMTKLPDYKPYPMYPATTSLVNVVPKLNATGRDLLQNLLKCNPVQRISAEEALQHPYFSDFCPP
T7 sequence (Q15078 99-307 partner limits assumed): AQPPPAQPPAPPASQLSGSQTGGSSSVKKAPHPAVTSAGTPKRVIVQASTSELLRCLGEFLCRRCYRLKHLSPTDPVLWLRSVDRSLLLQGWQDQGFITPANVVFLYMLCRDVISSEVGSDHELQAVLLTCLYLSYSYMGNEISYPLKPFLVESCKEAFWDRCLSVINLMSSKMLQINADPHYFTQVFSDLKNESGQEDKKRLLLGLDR

[14] = biological target: T7, Cyclin-dependent kinase 5/CDK5 activator 1 (Homo sapiens); settings: at 10 µM
[15] = biological target: T7, Cyclin-dependent kinase 5/CDK5 activator 1 (Homo sapiens); settings: at 1 µM; remark: listed apart in the source
[16] = biological target: T7, Cyclin-dependent kinase 5/CDK5 activator 1 (Homo sapiens); settings: at 10 µM; remark: listed apart in the source
[17] = biological target: T8, CDK6/cyclin D3 (Homo sapiens) (UniProt P30281+Q00534); settings: at 1 µM
[18] = biological target: T8, CDK6/cyclin D3 (Homo sapiens); settings: at 10 µM
[19] = biological target: T9, Cyclin-dependent kinase 7/ cyclin H (Homo sapiens) (UniProt P51946+P50613); settings: at 1 µM
[20] = biological target: T9, Cyclin-dependent kinase 7/ cyclin H (Homo sapiens); settings: at 10 µM

SMILES	residual activity [1]	residual activity [2]	residual activity [3]	residual activity [4]	residual activity [5]	residual activity [6]	residual activity [7]	residual activity [8]	residual activity [9]	residual activity [10]	residual activity [11]	residual activity [12]	residual activity [13]	residual activity [14]	residual activity [15]	residual activity [16]	residual activity [17]	residual activity [18]	residual activity [19]	residual activity [20]
O=C1NC(=O)c2c1c1c3ccccc3[nH]c1n1cncc21	32%	25%	23%	17%	83%	53%	64%	61%	58%	35%	48%	27%	49%	30%	52%	30%	62%	28%	87%	69%
Nc1ncnc2c1cnn2-c1ccccc1	23%	23%	97%	54%	–	–	125%	94%	98%	–	95%	86%	–	–	92%	79%	95%	85%	86%	88%
CC(C)(C)c1nc2c3ccc(F)cc3c3c(=O)[nH]ccc3c2[nH]1	32%	7%	13%	4%	–	–	–	–	–	–	–	54%	–	–	–	–	71%	50%	69%	–
O=c1c(-c2ccc(F)cc2)c(-c2ccncc2)[nH]n1-c1ccc(Cl)cc1	100%	59%	–	76%	–	–	99%	–	–	102%	–	–	–	–	–	–	–	–	–	–
Cc1cc(C)c(/C=C2\C(=O)Nc3ccccc32)[nH]1	75%	57%	100%	48%	–	–	–	–	–	–	–	69%	–	–	–	–	–	60%	64%	32%
CN(C)S(=O)(=O)c1ccc2c(c1)/C(=C/c1cc3c([nH]1)CCCC3)C(=O)N2	97%	75%	40%	50%	88%	95%	87%	77%	96%	97%	87%	83%	90%	98%	90%	87%	96%	87%	25%	16%
O=C(NC(NC(=S)Nc1ccc(F)c([N+](=O)[O-])c1)C(Cl)(Cl)Cl)C(c1ccccc1)c1ccccc1 (centres undefined)	91%	63%	93%	73%	–	–	–	96%	90%	77%	100%	93%	98%	–	–	83%	97%	94%	–	–
O=C1Nc2ccc(Cl)cc2/C1=C/c1cc(Cl)c(O)c(Cl)c1	40%	29%	86%	47%	95%	97%	118%	79%	95%	97%	90%	73%	97%	77%	97%	80%	89%	86%	84%	87%
O=C(c1ccccc1)c1ccc(N2CCOCC2)cc1O	83%	119%	112%	113%	–	94%	119%	72%	–	–	96%	97%	–	88%	91%	96%	–	89%	87%	–
O=C1NC(=O)C(c2c[nH]c3ccccc23)=C1c1c[nH]c2ccccc12	27%	35%	73%	35%	–	39%	97%	19%	79%	30%	–	29%	74%	28%	76%	42%	–	–	76%	32%
O=c1cc(N2CCOCC2)oc2c1ccc1ccccc12	91%	96%	102%	108%	106%	91%	–	87%	95%	97%	102%	79%	80%	67%	100%	81%	100%	89%	86%	88%
Nc1ncnc2[nH]nc(Nc3ccc(F)cc3)c12	74%	18%	65%	12%	–	21%	–	49%	91%	59%	–	39%	98%	–	110%	–	107%	78%	98%	–
CCCC(=O)Oc1ccc2[nH]c(C(=O)c3cc4ccccc4[nH]3)cc2c1	90%	91%	96%	–	–	–	133%	99%	105%	95%	95%	74%	–	95%	74%	87%	79%	74%	83%	97%
O=C(O)/C=C/c1cc(Br)c(Br)c(Br)c1Br	103%	49%	91%	45%	109%	56%	–	67%	100%	91%	103%	87%	94%	84%	–	76%	100%	95%	104%	89%
O=C(c1cc2cc(O)ccc2[nH]1)c1cc2cc(O)ccc2[nH]1	5%	7%	37%	6%	60%	15%	78%	9%	50%	13%	51%	8%	23%	4%	37%	6%	38%	7%	76%	41%
O=c1cc(N2CCNCC2)oc2c(-c3ccccc3)cccc12	70%	74%	98%	95%	104%	102%	125%	87%	–	103%	102%	84%	100%	71%	100%	82%	93%	94%	94%	81%
O=C1C(Cl)=C(N2C(=O)CCC2=O)C(=O)c2ccccc21	82%	79%	118%	92%	–	–	86%	89%	95%	98%	97%	85%	95%	86%	119%	85%	98%	86%	–	89%
O=C(CCCc1ccc(-c2ccccc2F)cc1)Nc1ccc(O)cc1	102%	83%	107%	105%	–	–	96%	98%	101%	92%	102%	94%	104%	99%	111%	99%	103%	98%	98%	105%
O=C1NC(=O)C(c2cn(CCCO)c3ncccc23)=C1c1cnccn1	94%	84%	–	74%	72%	63%	84%	59%	87%	64%	93%	70%	73%	51%	90%	61%	–	–	71%	54%
COc1cc2nccc(Oc3ccc(NC(=S)NC(=O)c4ccccc4C)cc3)c2cc1OC	100%	56%	89%	89%	–	–	–	–	–	–	89%	74%	85%	86%	97%	86%	78%	77%	75%	87%
NC(=O)c1ccc(-c2nc(-c3ccc4c(c3)OCCO4)c(-c3ccccn3)[nH]2)cc1	99%	77%	119%	97%	–	–	96%	85%	92%	87%	–	–	–	84%	96%	80%	–	–	92%	81%
Oc1cccc(-c2nc(N3CCOCC3)c3oc4ncccc4c3n2)c1	95%	84%	96%	100%	–	–	129%	93%	–	–	118%	97%	–	–	92%	91%	91%	67%	86%	96%
Cn1c2ccccc2c2c3c(c4c5ccccc5n(CCC#N)c4c21)CNC3=O	6%	6%	7%	6%	20%	18%	22%	17%	7%	12%	–	–	5%	4%	3%	6%	48%	38%	74%	79%
N#C/C(=C1/Nc2ccccc2S1)c1ccnc(NCCc2cccnc2)n1	80%	45%	96%	29%	–	–	81%	33%	–	–	84%	44%	74%	54%	88%	49%	100%	63%	80%	54%
Nc1n[nH]c2nc3ccccc3nc12	80%	48%	–	–	96%	59%	86%	44%	83%	46%	83%	28%	80%	35%	92%	41%	92%	69%	89%	76%
Nc1nc(Nc2ccc(S(N)(=O)=O)cc2)nn1C(=O)c1c(F)cccc1F	55%	12%	40%	15%	1%	0%	-1%	1%	2%	-1%	3%	0%	0%	0%	-1%	0%	57%	12%	57%	10%
COc1ccc(Cl)cc1NC(=O)Nc1cc(C)nc2ccccc12	60%	64%	77%	100%	–	–	–	88%	–	–	93%	91%	–	–	–	77%	95%	83%	80%	90%
CC(C)(C)n1nc(Cc2cccc3ccccc23)c2c(N)ncnc21	90%	91%	111%	98%	106%	92%	130%	57%	107%	69%	86%	63%	110%	82%	87%	86%	87%	97%	86%	90%
CCN(CC)CCNC(=O)c1c(C)[nH]c(/C=C2\C(=O)Nc3ccc(Cl)cc32)c1C	6%	9%	29%	10%	–	57%	134%	69%	98%	65%	–	–	77%	22%	72%	28%	70%	13%	15%	2%
